{"source": "PubChem BioAssay (NCI)", "note": "The panel holds about 83,000 compounds, 20% with a hit somewhere; the sample as a whole holds those more often.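 Results are percent growth after 48 hours of single-concentration exposure. 100 means growth as in untreated cells, lower positive values show inhibition; negative values down to -100 show cell death.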 The source made the active and inactive calls. The calls were made as follows: active = growth percent below 10; inactive = the rest."}
{"system": "MDA-MB-468 breast", "assay": "NCI-60 one-dose screen, 48 h (100 = growth as untreated, 0 = no growth, -100 = all killed)", "settings": "10 µM unless noted"}
{"molecule": "C=C(C)[C@@H]1CC[C@]2(C(=O)NC(C)=O)CC[C@]3(C)[C@H](CC[C@@H]4[C@@]5(C)CCCNC(C)(C)[C@@H]5CC[C@]43C)[C@@H]12", "growth": "-20.3% (active)"}
{"molecule": "CCN(CC)CCn1c(=O)c2cc(OC)c(OC)cc2c2ccc3cc4c(cc3c21)OCO4", "growth": "-13.5% (active)"}
{"molecule": "O=C1C(=C(O)c2ccccc2)C(=O)c2ccccc21", "growth": "120% (inactive)"}
{"molecule": "Fc1cccc(CNc2c3ccccc3nc3ccccc23)c1", "growth": "0.607% (active)"}
{"molecule": "NC(N)=NS(=O)(=O)c1ccc(N=Nc2c(N)nn(-c3ccc([N+](=O)[O-])cc3[N+](=O)[O-])c2N)cc1", "growth": "106% (inactive)"}
{"molecule": "Clc1ccc(-c2nc3ccc(/C(=N\\N=C\\c4ccccc4)c4ccccc4)cc3[nH]2)cc1", "growth": "79.1% (inactive)"}
{"molecule": "C[C@]12CC[C@H]3[C@@H](CC=C4C[C@@H](O)CC[C@@]43C)[C@@H]1CC[C@@H]2C(=O)C/C=N/O", "growth": "90.2% (inactive)"}
{"molecule": "CN1C(=O)C2(NN=C(c3cccc4ccccc34)S2)c2ccccc21", "note": "(configuration not stated)", "growth": "32.4% (inactive)"}
{"molecule": "C#CCOc1ccc(C(Nc2ccc(OC)cc2)c2nnnn2C2CCCCC2)cc1", "note": "(configuration not stated)", "growth": "101% (inactive)"}
{"molecule": "COc1ccc(/C=C/C(=O)c2ccc(NC(=O)CSc3nnc(-c4ccc5nc(-c6ccc(Cl)cc6)[nH]c5c4)o3)cc2)cc1", "growth": "110% (inactive)"}
{"molecule": "O=[N+]([O-])c1ccccc1Sc1ccccc1[N+](=O)[O-]", "growth": "92.1% (inactive)"}
{"molecule": "CCCCN1CCN(c2ccc3nc(-c4ccc5nc(-c6ccc(C(F)(F)F)cc6)[nH]c5c4)[nH]c3c2)CC1", "growth": "-62.1% (active)"}
{"molecule": "CC(=O)c1c(-c2ccc(OC(F)(F)F)cc2)nc2ccccn12", "growth": "94.7% (inactive)"}
{"molecule": "O=C(Nc1cccc(-n2cc(-c3ccncc3)c(-c3ccc(Cl)c(O)c3)n2)c1)c1ccccc1", "growth": "64.1% (inactive)"}
{"molecule": "CC(C)[C@@H]1CC[C@]2(CO2)[C@@H]2C(=O)OCC(C(=O)O)=C[C@H]21", "growth": "7.72% (active)"}
{"molecule": "O=S(=O)(NCCCNc1nccc(-c2[nH]c(-c3ccccc3)nc2-c2ccc(Cl)c(O)c2)n1)c1cccc(F)c1", "growth": "50.9% (inactive)"}
{"molecule": "CN(c1ccc(Br)cc1)S(=O)(=O)c1ccc(-c2cnc(C3CC3)o2)cc1", "growth": "11.7% (inactive)"}
{"molecule": "Cn1c(N)c(N=Cc2ccccc2)c(=O)n(C)c1=O", "growth": "117% (inactive)"}
{"molecule": "CCCCCCCCC(=O)Nc1ccc(O)cc1", "growth": "100% (inactive)"}
{"molecule": "Clc1cccc(/C=N/Nc2nc(N/N=C/c3cccc(Cl)c3)nc(N3CCOCC3)n2)c1", "growth": "30.8% (inactive)"}
{"molecule": "COC(/C=C/c1ccc([N+](=O)[O-])cc1)OC", "growth": "73.4% (inactive)"}
{"molecule": "CC1=C2[C@@H](CC1)[C@]1(C)O[C@@](C(C)C)(C[C@H]1OC(=O)[C@H](C)O)[C@H]2OC(=O)/C=C/c1ccccc1", "growth": "86.9% (inactive)"}
{"molecule": "CC(C)OP(=O)(O)c1ncc(-c2ccc(C(F)(F)F)cc2)c(NC2CCCCCC2)n1", "growth": "28% (inactive)"}
{"molecule": "CCCC(=O)N1CCCCC1CC", "note": "(configuration not stated)", "growth": "102% (inactive)"}
{"molecule": "CC(=O)OC[C@]12CC[C@H]3[C@@H](C[C@H]4O[C@]45CC=CC(=O)[C@]35C)[C@]1(O)CC[C@@]2(O)[C@@](C)(O)C1CC(C)=C(C)C(=O)O1", "note": "(some centres not stated)", "growth": "-52.8% (active)"}
{"molecule": "O=c1oc2c(cnc3ccccc32)cc1-c1cccc(Cl)c1", "growth": "104% (inactive)"}
{"molecule": "COc1ccc(NC(=O)c2c(Nc3ccc(OC)cc3OC)n[nH]c2N)c(OC)c1", "growth": "82.3% (inactive)"}
{"molecule": "CCOc1nc(-c2ccccc2)cc2c(O)c(C(=O)N/N=C/c3ccc(OC)cc3)[nH]c(=O)c12", "growth": "61.9% (inactive)"}
{"molecule": "CC(C)N(C(=S)SSC(=S)N(C(C)C)C(C)C)C(C)C", "growth": "110% (inactive)"}
{"molecule": "COc1ccc(/C(=N\\O)c2cc(C)c(OC)c(C)c2)cc1O", "growth": "44.4% (inactive)"}
{"molecule": "CSCCC(NC(=O)C(Cl)Cl)C(=O)O", "note": "(configuration not stated)", "growth": "94.6% (inactive)"}
{"molecule": "O=C(CN1C(=O)/C(=C\\c2ccc(Cl)cc2)SC1=S)Nc1ncc(Cc2ccc(Cl)cc2)s1", "growth": "108% (inactive)"}
{"molecule": "Cc1ccc(C(=O)N/N=C/c2ccc3c(c2)OCO3)cc1", "growth": "101% (inactive)"}
{"molecule": "COc1cc2nc(C(=O)N3CCCCC3)cc(Nc3ccccc3)c2cc1OC", "growth": "131% (inactive)"}
{"molecule": "CC1=C([Se]CC(OC(=O)[C@@H](CO)NC(=O)OC(C)(C)C)C(=O)NC(C)(C)C)C(=O)c2ccccc2C1=O", "note": "(some centres not stated)", "growth": "-74.2% (active)"}
{"molecule": "CC(O)CCNC(c1ccccc1)C(O)c1ccccc1", "note": "(configuration not stated)", "growth": "116% (inactive)"}
{"molecule": "O=C(Cn1cc(CN2C(=O)c3ccccc3S2(=O)=O)nn1)Nc1ccc([N+](=O)[O-])cc1Cl", "growth": "103% (inactive)"}
